Sampled rows, rich in hits. Any-hit rate of the full collection: about 28%.
CYP2C9 inhib: human CYP2C9 inhibition | inhibition, % at 5 µM | hit rate 20% among 96,000 | P11712 | CYP2C9 Supersomes, luciferin-H conversion, luminescence | AID 777;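 active means blocking of liver enzyme CYP2C9 beyond about 50% at 5 µM, limit read from the data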
Target sequence (P11712 whole entry, looked up): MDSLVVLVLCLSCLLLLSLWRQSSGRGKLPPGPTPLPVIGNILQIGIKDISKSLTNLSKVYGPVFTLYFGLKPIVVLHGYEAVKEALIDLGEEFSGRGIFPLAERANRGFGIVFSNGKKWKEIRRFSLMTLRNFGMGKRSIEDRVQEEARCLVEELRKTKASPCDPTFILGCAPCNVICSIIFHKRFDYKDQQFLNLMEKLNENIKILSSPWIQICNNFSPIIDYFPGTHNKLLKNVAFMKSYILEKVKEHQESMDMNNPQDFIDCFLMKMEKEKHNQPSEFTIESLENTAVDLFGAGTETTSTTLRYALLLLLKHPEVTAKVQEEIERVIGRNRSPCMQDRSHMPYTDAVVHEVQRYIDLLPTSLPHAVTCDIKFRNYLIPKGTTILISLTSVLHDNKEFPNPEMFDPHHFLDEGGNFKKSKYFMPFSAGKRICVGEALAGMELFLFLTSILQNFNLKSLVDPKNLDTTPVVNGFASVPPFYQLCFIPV
CYP2C9 activ: CYP2C9 (human) activation. hit rate 1.4% among 96,000. recombinant CYP2C9, luciferin-H conversion, luminescence; active compounds read high; factor 1 = untreated enzyme, 0 = blocked. AID 1024. P11712. activation factor at 5 µM;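 active means activation factor of 2 or more for CYP2C9 at a 5 µM dose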
CD11b adhes enh: enhancers of human CD11b/CD18 binding to fibrinogen; P05107+P11215; K562 CD11b/CD18 adhesion to fibrinogen, ATPlite luminescence; activation, % at 10 µM; hit rate 0.07% among 93,000;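 active means 10 µM primary screen giving 50% or more activity, confirmed by 40% or more on retest at that dose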
CD11b adhes inh: CD11b/CD18-fibrinogen binding inhibition | P05107+P11215 | K562 CD11b/CD18 adhesion to fibrinogen, ATPlite luminescence; Mn2+ added to activate the integrin | inhibition, % at 10 µM | hit rate 0.54% among 93,000;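 active means primary inhibition of 50% or more at 10 µM, then 40% or more on retest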
CYP2C19 activ: cytochrome P450 2C19 (human) activation; recombinant CYP2C19, luciferin-H EGE luminescence; active compounds read high; 0 = fully inhibited enzyme, 1 = untreated enzyme; AID 1025; activation factor at 5 µM; P33261; 96,000 tested, under 10 active;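 active means activation factor of at least 2 at 5 µM in the primary screen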
CYP2C19 inh: blocks human cytochrome P450 2C19; inhibition, % at 5 µM; CYP2C19 Supersomes, luciferin-H EGE luminescence, 30 min; AID 778; hit rate 21% among 96,000;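 active means CYP2C19 inhibition above a set limit at 5 µM in the primary screen, cut at about 50% in these data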
Of the large screens only hits and unclear results are named; the others gave an inactive call.

Cc1ccc2nc(-c3ccc(N4C(=O)CC(N5CCCC(C)C5)C4=O)cc3)sc2c1 (centres undefined)	none
COCCn1c(C)cc(C(=O)CSc2nncn2-c2ccccc2)c1C	CYP2C19 inh 57
CCC(C(=O)N1CCN(c2cccc(Cl)c2)CC1)c1ccccc1 (centres undefined)	CYP2C9 inhib 100, CYP2C19 inh 95
CC1=CN2C(=N)/C(=C/c3ccc([N+](=O)[O-])o3)C(=O)N=C2S1	none (no result: CYP2C9 inhib, CYP2C9 activ, CYP2C19 activ, CYP2C19 inh)
Cc1ccc(S(=O)(=O)N2CCCC2C(=O)Nc2nc3c(s2)CCCC3)cc1 (centres undefined)	CYP2C9 inhib 89.8
COc1cc2c3c(c1)C1(C(=O)N3C(C)(C)C=C2C)C(C#N)=C(N)Oc2cc(C)oc(=O)c21 (centres undefined)	CYP2C19 inh 55.2
COc1ccccc1CNC(=O)COC(=O)Cc1c(Cl)cccc1Cl	none (no result: CYP2C9 inhib, CYP2C9 activ, CYP2C19 activ, CYP2C19 inh)
Cc1ccc(-c2ccc(/C=N/NC(=S)Nc3ccccc3)o2)cc1[N+](=O)[O-]	CYP2C9 inhib 53, CYP2C19 inh 65 (no result: CD11b adhes enh, CD11b adhes inh)
COc1ccc2nc(NC(=O)c3cccc(OCc4c(C)noc4C)c3)sc2c1	none
Cc1csc(=Nc2ccc(S(=O)(=O)N3CCOCC3)cc2)n1Cc1ccco1	CYP2C9 inhib 64
O=C(Nc1ccc(-n2cnnn2)cc1)C1CCC1	CYP2C19 inh 51.0
Cc1ccsc1C1Nc2ccc3ncccc3c2C2=C1C(=O)CC(C)(C)C2 (centres undefined)	CYP2C9 inhib 80, CYP2C19 inh 98
CC(=O)c1c(C)[nH]c(C(=O)COC(=O)CN(C)S(=O)(=O)c2ccc(Cl)cc2)c1C	none
COc1ccc(-c2[nH]c(-c3ccc(F)cc3)nc2SCC(=O)NCc2ccco2)cc1OC	CYP2C19 inh 51.1
Cc1ccc(-c2nc3ncccn3c2Nc2ccc3c(c2)OCCO3)o1	CYP2C9 inhib 52.6
CCN(CC)S(=O)(=O)c1cccc(C(=O)Nc2cccc(C)c2)c1	none
CN(C)c1ncc(S(=O)(=O)c2ccc(Cl)cc2)c(-c2ccccc2)n1	CYP2C9 inhib 60.5, CYP2C19 inh 97.0
CCN(CC)S(=O)(=O)c1ccc(NC2c3ncccc3C(=O)N2Cc2ccccc2)cc1 (centres undefined)	none (no result: CD11b adhes enh, CD11b adhes inh)
Cc1cc(NS(=O)(=O)c2ccc(NC(=O)COc3ccc(Cl)cc3)cc2)no1	none
O=c1c2ccccc2c(-c2ccccc2)nn1Cc1ccc(Cl)cc1	CYP2C9 inhib 58, CYP2C19 inh 66 (no result: CD11b adhes enh, CD11b adhes inh)
O=C(COc1ccc(Cl)cc1)N1CCN(c2ncccn2)CC1	CYP2C9 inhib 54, CYP2C19 inh 67
OC1(c2ccc(F)cc2)CCN(Cc2nnnn2Cc2cccs2)CC1	CYP2C9 inhib 60, CYP2C19 inh 75
COC(=O)CC1=C(C)C(=O)CC2C(C)(C)CCCC12C (centres undefined)	CYP2C19 inh 57
Clc1ccc(OCc2cc(-c3ccccc3)no2)cc1Cl	CYP2C9 inhib 69
CCOc1ccc(-c2cc(NC(=O)Cn3ncc4c3-c3ccccc3OC4)on2)cc1OCC	CYP2C19 inh 65.3
COc1ccccc1N1CCN(CC(=O)c2c(C)[nH]c3cc(C)ccc23)CC1	CYP2C19 inh 62
CC(C)(C)C1CCc2[nH]nc(C(=O)O)c2C1 (centres undefined)	none
CC(C)(C)OC(=O)N1Cc2ccccc2C[C@H]1C(=O)O	none
CCC(=O)Nc1cccc(NC(=O)c2cccc([N+](=O)[O-])c2)c1	none
O=C(N/C(=C\c1ccc(Br)cc1)c1nc2ccccc2[nH]1)c1ccco1	none
CC1CCCCN1c1nc(-c2ccncc2)nc2ccccc12 (centres undefined)	CYP2C9 inhib 78.5, CYP2C19 inh 91.1
COC(=O)CN(CCc1ccccc1)S(=O)(=O)c1ccc(OC)c(OC)c1	CYP2C19 inh 99
O=C(Nc1ccon1)c1ccc(S(=O)(=O)N2CCCCCC2)cc1	none
O=C(CCCC(=O)N(CC(=O)NC1CCCC1)Cc1ccccc1)Nc1ccccn1	CYP2C9 inhib 50.3
CCN(CC)S(=O)(=O)c1ccc(NC2c3ccccc3C(=O)N2Cc2ccc3c(c2)OCO3)cc1 (centres undefined)	none
CCCCOCCCNC1=NCCCCC1	none
Cc1ccccc1Cn1nnc(C(=O)Nc2cccc(C)c2C)c1N	CYP2C19 inh 54
Cc1ccc2[nH]c3c(N4CCc5ccccc5C4)ncnc3c2c1	none (no result: CD11b adhes enh, CD11b adhes inh)
Cc1cc(C)c(S(=O)(=O)N(CC(=O)N2CCCC2)C2CCCCC2)c(C)c1	CYP2C9 inhib 58.5
Cc1cc(Nc2ccc(N3CCC(C)CC3)cc2)n2ncnc2n1	none
O=C(N/N=C/CCc1ccccc1)c1ccc(CN2c3cccc4cccc(c34)S2(=O)=O)cc1	none (no result: CYP2C9 inhib, CYP2C9 activ, CYP2C19 activ, CYP2C19 inh)
CCN(CC)CCCN1CC(O)=C(c2nc3ccccc3s2)C1=N	none
CS(=O)(=O)c1ccc2nc(NC3(C(F)(F)F)N=C4SCCN4C3=O)sc2c1 (centres undefined)	CYP2C9 inhib 92.2
CCCCNC(=O)c1cc2c(-c3ccc(Cl)cc3)nn(C)c2s1	CYP2C9 inhib 59.0
Cc1ccc(C(C)C)c(OC(=O)/C=C/c2ccccc2)c1	none
Cc1ccc(C)c(-n2ccnc2SCC(=O)O)c1	CYP2C9 inhib 59
CCCn1c(=O)c2ccccc2n2c(SCCOc3ccc(Cl)cc3)nnc12	none
CCOc1cc(/C=N/n2cnnc2)cc(Br)c1O	none
CN(C)S(=O)(=O)c1ccc(C(=O)Nc2ccnn2C2CCCCC2)cc1	CYP2C9 inhib 63
Cc1cc(C)n2c(Nc3ccc4c(c3)OCCO4)c(-c3ccco3)nc2n1	CYP2C9 inhib 61.7
C=CCn1nnnc1SCC(=O)Nc1cccc(OC)c1	none
CCCC(=O)c1c[nH]c(C(=O)NCCc2ccccn2)c1	none
COc1ccc(OC)c(S(=O)(=O)n2cccn2)c1	none
COc1cc(C(=O)NCC(C)C)c([N+](=O)[O-])cc1OC	none
CCOC(=O)C1=C(CN2CCSCC2)NC(=O)NC1c1cc(C)ccc1C (centres undefined)	CYP2C9 inhib 56
COc1ccc(S(=O)(=O)Nc2ccccc2OC)cc1NC(=O)c1cc2ccccc2oc1=O	none (no result: CYP2C9 inhib, CYP2C9 activ, CYP2C19 activ, CYP2C19 inh)
Nc1cc(=O)[nH]c(SCc2nnc(-c3ccccc3)o2)n1	none

Bioassay records deposited in PubChem BioAssay by Sanford-Burnham Center for Chemical Genomics.
